Compounds without any hit were thinned out: in the full panel of roughly 79,000, 15% have a hit. Values without a mark were called inactive. Activity calls are given as the source filed them. No stated cut-off is given here; in the data, active means growth inhibition above about 70%; inactive means the rest.

The nature of this assay: NCI Yeast Anticancer Drug Screen. Data for the mlh1 strain (AID 171).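 Further: 0% = growth of vehicle-treated control cultures of the same strain.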 As to conditions: S. cerevisiae mlh1 strain growth inhibition; at 11.0 µM; active compounds read high. Summed up: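 Steps: expose the defined-mutant yeast strain to compound; expose a parallel culture to vehicle; measure growth; express compound effect as inhibition relative to the vehicle culture.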
Take `O=[N+]([O-])c1cc[n+]([O-])cc1`: the growth inhibition was -3%.

As to `CC1(C)CC(=O)C(/C=N/c2nc(-c3ccccc3)cs2)=C(O)C1`, the growth inhibition is 12%.

Regarding `Nc1nc(N)c2nc(CNc3ccc(C(=O)NC(CCC(=O)O)C(=O)O)cc3F)cnc2n1` (stereo not drawn), the growth inhibition is 8%.

As to `COC(=O)CC1(O)C(/C=C/c2ccccc2)C(C(=O)OC)C(=O)C(C(=O)OC)C1C(=O)OC` (stereo not drawn), the growth inhibition was 0%.

Regarding `CC(C)(C)c1ccc(NS(=O)(=O)c2ccc(N)cc2)cc1`, the growth inhibition is 7%.

For `CCN(CC)CCNc1ccc([N+](=O)[O-])c2nc3ccccc3c(N)c12`, the growth inhibition is -9%.

With `CCCCN(CCCC)C(=O)/C=C/c1ccccc1`, the growth inhibition was -5%.

Regarding `O=c1[nH]c(-c2ccccc2)nc2c1sc1nc3ccccc3n12`, the growth inhibition is -47%.

Consider `O=[N+]([O-])c1ccc2c(c1)/C(=N/N=C1c3ccccc3Cc3ccccc31)c1cc([N+](=O)[O-])cc([N+](=O)[O-])c1-2`, for which the growth inhibition was 99% (active).

As for `CC(C)C(C)/C=C\C(C)C1CCC2C3=CC=C4CC(O)CCC4(C)C3CCC21C` (stereo not drawn), the growth inhibition was -5%.

Turning to `O=C1Nc2ccc(Br)cc2C1=Nc1ccc2c(c1)OCO2`, the growth inhibition is -24%.

As for `CCCCOCn1c(=O)[nH]c(=O)c2cc(Br)ccc21`, the growth inhibition is -41%.

Consider `Cc1ccc(S/C(=C\C(=O)O)c2ccccc2)cc1`, for which the growth inhibition was 6%.

As to `O=[N+]([O-])/C=C/c1cc(Cl)c(/C=C/[N+](=O)[O-])cc1Cl`, the growth inhibition is 68%.

`Cc1cc(S(=O)(=O)Nc2nnc3cnc4ccccc4n23)c(S)cc1Cl`: the growth inhibition was 1%.

Consider `O=C(/C=C/c1cc(Cl)cc(Cl)c1O)c1cccc(O)c1`, for which the growth inhibition was 80% (active).

In the case of `NC1CCCCC1N.Nc1c(N=Nc2ccc(-c3ccc(N=Nc4cc(S(=O)(=O)[O-])c5ccccc5c4N)cc3)cc2)cc(S(=O)(=O)[O-])c2ccccc12.[OH3+].[OH3+].[Pt+4]`, the growth inhibition is 81% (active).

As for `COC(=O)CCC(NC(=S)N/N=C(\C)c1ccccn1)C(=O)OC` (stereo not drawn), the growth inhibition is 23%.

Consider `NC(=O)C(=O)NNc1ccccc1`, for which the growth inhibition was 31%.

With `COc1cc(C2SCC(=O)N2c2ccc(-c3ccc(-n4c(-c5ccccc5)nc5ccccc5c4=O)cc3)cc2)ccc1O` (stereo not drawn), the growth inhibition is 1%.

For `COc1ccc(/C=C/c2sc3ccccc3[n+]2CCCCI)cc1OC`, the growth inhibition was -6%.

As to `Cc1c(C(C)C)cc(OCCO)cc1C(C)C`, the growth inhibition was -14%.

On to `Cc1cc(NCCCCCCCCNc2cc(C)nc3cc(N)ccc23)c2ccc(N)cc2n1`, for which the growth inhibition is 92% (active).

As for `C=C(Cl)COC(=O)Nc1cccc(Cl)c1`, the growth inhibition is 1%.

As to `CC(=O)OC1CC2C(C)(C)C(=O)C=C[C@]2(C)C2CCC3(C)C(=CCC3[C@H](CO)C[C@H](O)C(=O)C(C)(C)O)[C@]12C` (stereo partly drawn), the growth inhibition was 39%.

Consider `COc1ccc(/C=C/C(=O)c2ccccc2)cc1OC`, for which the growth inhibition is 17%.

For the compound `COc1c(O)c(C=O)c(Br)c(C=O)c1O`, the growth inhibition was 9%.

In the case of `O=[N+]([O-])c1cc(Cl)cnc1Br`, the growth inhibition is 6%.

Regarding `Cc1ccc2c(c1)C1(SC(C)C(=O)N1c1ccc(Cl)cc1)C(=O)N2` (stereo not drawn), the growth inhibition was 17%.

`COc1cc(CSc2ccc(O)cc2)cc(O)c1O`: the growth inhibition was 3%.

As to `Cc1ccc2c3ccc4c(c3n(C)c2c1)C(=O)C=CC4=O`, the growth inhibition is 16%.

For the compound `O=C(Nc1ccc(Cl)cc1)Nc1nnc2nc(C(C(=O)c3cccc([N+](=O)[O-])c3Cl)c3nc4nnc(NC(=O)Nc5ccc(Cl)cc5)n4[nH]c3=O)c(=O)[nH]n12`, the growth inhibition was 2%.

Take `O=C(O)C1CC(c2ccccc2)=NN1c1ccccc1` (stereo not drawn): the growth inhibition is -9%.

Take `CCCCc1ccc(-n2c(C)c(COC(=O)NC)c(COC(=O)NC)c2C)cc1`: the growth inhibition is 83% (active).

As to `CCC(=O)c1cc(C(=O)C(=S)SC)cc(C(=O)C(=S)SC)c1`, the growth inhibition was 98% (active).

In the case of `CCn1c(O)c(C=Nc2ccccc2)s/c1=N/Nc1nc(-c2ccccc2)cs1`, the growth inhibition was 3%.

Take `Cc1ccccc1N=C(NO)c1ccccc1`: the growth inhibition is 2%.

As for `Cc1nc2ccccc2nc1NNc1ccccc1`, the growth inhibition was 7%.
